Experiments:
Experiment in all cases: DAPPL (digital affinity profiling via proximity ligation, sequencing); 10 mM Tris-HCl pH 7.5, 50 mM NaCl, 1 mM DTT, 4% glycerol, room temperature, 30 min; GST-TFs on glutathione beads, 16-mer random dsDNA library, 0.1% formaldehyde crosslink after washing; high values mean tight binding
FEV = biological target: T1, FEV (Homo sapiens, UniProt Q99581 1-238); settings: protein: recombinant; tags: N-terminal GST; dsDNA, one strand shown
T1 sequence: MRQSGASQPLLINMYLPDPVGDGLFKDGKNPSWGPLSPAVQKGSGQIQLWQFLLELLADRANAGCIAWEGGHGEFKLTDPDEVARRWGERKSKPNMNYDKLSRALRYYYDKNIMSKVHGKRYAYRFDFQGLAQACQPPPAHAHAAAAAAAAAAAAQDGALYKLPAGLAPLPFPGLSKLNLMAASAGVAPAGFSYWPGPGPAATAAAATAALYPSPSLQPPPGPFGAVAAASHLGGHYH
How it was run: (§1)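 Pools of DNA-barcoded human transcription factors, expressed in yeast as GST fusions on glutathione beads and combined with a tag-only sample, were incubated with 200 nmole of a 16-mer random double-stranded DNA library. Incubation took 30 min at room temperature in Tris/NaCl/DTT/glycerol buffer and was followed by washing, 0.1% formaldehyde crosslinking, proximity ligation (BsaI/T4 ligase, 1 h, 37 °C), PCR amplification and sequencing on an Illumina NextSeq500. Binding signal is the ratio of a hexamer's read frequency for a factor to its frequency for the tag-only sample.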

ETV5 = ETV5 (Homo sapiens, UniProt P41161 1-510); settings: protein: recombinant; tags: N-terminal GST; dsDNA, one strand shown
How it was run: as §1

HSF1 = HSF1 (Homo sapiens, UniProt Q00613 1-529); settings: protein: recombinant; tags: N-terminal GST; chain copies: 3; dsDNA, one strand shown
How it was run: as §1

SPIC = biological target: T2, SPIC (Homo sapiens, UniProt Q8N5J4 1-248); settings: protein: recombinant; tags: N-terminal GST; dsDNA, one strand shown
T2 sequence: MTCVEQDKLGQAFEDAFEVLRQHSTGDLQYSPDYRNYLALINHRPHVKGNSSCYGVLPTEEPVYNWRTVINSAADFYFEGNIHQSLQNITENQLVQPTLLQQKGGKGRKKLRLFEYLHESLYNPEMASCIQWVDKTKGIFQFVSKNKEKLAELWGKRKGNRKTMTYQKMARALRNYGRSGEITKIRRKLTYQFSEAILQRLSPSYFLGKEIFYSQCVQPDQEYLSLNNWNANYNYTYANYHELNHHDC
How it was run: as §1

ELF4 = ELF4 (Homo sapiens, UniProt Q99607 1-663); settings: protein: recombinant; tags: N-terminal GST; dsDNA, one strand shown
How it was run: as §1

ELK4 = biological target: T3, ELK4 (Homo sapiens, UniProt P28324-2 1-405); settings: protein: recombinant; tags: N-terminal GST; dsDNA, one strand shown
T3 sequence: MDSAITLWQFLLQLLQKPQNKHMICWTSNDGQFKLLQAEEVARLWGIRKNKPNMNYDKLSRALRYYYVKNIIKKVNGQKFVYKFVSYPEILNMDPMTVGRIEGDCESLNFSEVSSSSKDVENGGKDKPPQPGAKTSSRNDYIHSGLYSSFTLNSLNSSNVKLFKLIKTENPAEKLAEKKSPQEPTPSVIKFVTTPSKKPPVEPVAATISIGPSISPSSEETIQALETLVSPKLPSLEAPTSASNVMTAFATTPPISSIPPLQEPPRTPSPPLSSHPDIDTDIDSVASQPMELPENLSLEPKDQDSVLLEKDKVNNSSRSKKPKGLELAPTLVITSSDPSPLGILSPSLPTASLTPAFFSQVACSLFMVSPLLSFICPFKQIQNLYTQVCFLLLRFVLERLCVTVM
How it was run: as §1

ETV2 = biological target: T4, ETV2 (Homo sapiens, UniProt O00321 1-342); settings: protein: recombinant; tags: N-terminal GST; dsDNA, one strand shown
T4 sequence: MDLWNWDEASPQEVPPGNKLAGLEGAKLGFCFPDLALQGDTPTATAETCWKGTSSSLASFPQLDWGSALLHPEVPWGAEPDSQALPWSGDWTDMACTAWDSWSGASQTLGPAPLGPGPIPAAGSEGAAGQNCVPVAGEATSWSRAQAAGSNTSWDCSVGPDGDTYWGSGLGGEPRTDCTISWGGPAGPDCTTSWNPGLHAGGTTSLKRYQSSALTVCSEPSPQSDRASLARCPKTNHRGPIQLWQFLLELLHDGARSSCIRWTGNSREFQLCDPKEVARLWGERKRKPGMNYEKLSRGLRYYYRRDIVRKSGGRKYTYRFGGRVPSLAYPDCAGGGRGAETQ
How it was run: as §1

ELF3 = biological target: T5, ELF3 (Homo sapiens, UniProt P78545 1-371); settings: protein: recombinant; tags: N-terminal GST; dsDNA, one strand shown
T5 sequence: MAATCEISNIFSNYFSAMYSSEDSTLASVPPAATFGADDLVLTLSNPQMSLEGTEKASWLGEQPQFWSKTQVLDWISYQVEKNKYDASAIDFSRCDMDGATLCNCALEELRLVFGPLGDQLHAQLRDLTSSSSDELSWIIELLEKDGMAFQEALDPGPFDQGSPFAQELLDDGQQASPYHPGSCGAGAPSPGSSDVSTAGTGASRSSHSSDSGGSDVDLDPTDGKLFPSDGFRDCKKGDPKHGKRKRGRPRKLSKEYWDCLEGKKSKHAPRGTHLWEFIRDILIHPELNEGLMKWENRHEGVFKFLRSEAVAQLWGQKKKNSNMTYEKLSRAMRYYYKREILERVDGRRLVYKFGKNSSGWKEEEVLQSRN
How it was run: as §1

CRX = CRX (Homo sapiens, UniProt O43186 1-299); settings: protein: recombinant; tags: N-terminal GST; dsDNA, one strand shown
How it was run: as §1

ETV1 = ETV1 (Homo sapiens, UniProt P50549 1-477); settings: protein: recombinant; tags: N-terminal GST; dsDNA, one strand shown
How it was run: as §1

ERF = biological target: T6, ERF (Homo sapiens, UniProt P50548 1-548); settings: protein: recombinant; tags: N-terminal GST; dsDNA, one strand shown
T6 sequence: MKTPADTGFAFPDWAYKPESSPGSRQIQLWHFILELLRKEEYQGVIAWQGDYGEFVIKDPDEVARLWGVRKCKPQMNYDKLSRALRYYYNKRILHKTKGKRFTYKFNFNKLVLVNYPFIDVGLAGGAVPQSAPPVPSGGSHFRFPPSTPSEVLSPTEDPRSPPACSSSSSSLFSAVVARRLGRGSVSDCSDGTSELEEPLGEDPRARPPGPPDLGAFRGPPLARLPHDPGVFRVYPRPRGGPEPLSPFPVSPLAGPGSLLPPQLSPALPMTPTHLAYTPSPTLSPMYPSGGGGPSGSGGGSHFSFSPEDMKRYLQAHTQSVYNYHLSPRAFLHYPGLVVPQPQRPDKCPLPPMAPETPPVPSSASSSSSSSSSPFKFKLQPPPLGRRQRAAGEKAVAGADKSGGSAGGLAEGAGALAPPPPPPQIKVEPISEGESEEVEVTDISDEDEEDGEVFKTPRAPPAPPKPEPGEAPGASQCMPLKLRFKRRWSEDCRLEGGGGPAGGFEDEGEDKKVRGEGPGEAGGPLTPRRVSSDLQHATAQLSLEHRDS
How it was run: as §1

ETV3L = biological target: T7, ETV3L (Homo sapiens, UniProt Q6ZN32 1-361); settings: protein: recombinant; tags: N-terminal GST; dsDNA, one strand shown
T7 sequence: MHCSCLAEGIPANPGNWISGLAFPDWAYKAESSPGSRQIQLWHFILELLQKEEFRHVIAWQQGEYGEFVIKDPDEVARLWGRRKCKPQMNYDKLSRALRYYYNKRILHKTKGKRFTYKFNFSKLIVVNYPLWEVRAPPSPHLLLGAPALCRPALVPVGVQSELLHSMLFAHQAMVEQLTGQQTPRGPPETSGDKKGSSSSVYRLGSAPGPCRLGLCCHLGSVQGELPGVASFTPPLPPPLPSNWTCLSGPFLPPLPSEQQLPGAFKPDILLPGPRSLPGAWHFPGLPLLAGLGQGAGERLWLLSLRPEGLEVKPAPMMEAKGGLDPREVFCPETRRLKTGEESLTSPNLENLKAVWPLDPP
How it was run: as §1

ETS2 = biological target: T8, ETS2 (Homo sapiens, UniProt P15036 1-469); settings: protein: recombinant; tags: N-terminal GST; dsDNA, one strand shown
T8 sequence: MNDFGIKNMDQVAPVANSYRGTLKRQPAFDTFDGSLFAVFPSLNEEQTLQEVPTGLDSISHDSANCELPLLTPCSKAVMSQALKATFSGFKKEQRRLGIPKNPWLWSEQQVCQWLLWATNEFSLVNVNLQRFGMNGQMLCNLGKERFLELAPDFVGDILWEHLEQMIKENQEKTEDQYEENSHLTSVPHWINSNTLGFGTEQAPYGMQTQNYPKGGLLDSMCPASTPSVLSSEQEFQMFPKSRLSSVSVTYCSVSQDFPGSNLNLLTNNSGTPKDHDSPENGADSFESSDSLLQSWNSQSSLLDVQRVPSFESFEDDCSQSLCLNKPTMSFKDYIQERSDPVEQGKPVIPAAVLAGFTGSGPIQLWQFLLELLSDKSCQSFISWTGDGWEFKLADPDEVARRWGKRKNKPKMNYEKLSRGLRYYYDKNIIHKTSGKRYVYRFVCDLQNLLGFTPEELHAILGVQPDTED
How it was run: as §1

SPDEF = biological target: T9, SPDEF (Homo sapiens, UniProt O95238 1-335); settings: protein: recombinant; tags: N-terminal GST; dsDNA, one strand shown
T9 sequence: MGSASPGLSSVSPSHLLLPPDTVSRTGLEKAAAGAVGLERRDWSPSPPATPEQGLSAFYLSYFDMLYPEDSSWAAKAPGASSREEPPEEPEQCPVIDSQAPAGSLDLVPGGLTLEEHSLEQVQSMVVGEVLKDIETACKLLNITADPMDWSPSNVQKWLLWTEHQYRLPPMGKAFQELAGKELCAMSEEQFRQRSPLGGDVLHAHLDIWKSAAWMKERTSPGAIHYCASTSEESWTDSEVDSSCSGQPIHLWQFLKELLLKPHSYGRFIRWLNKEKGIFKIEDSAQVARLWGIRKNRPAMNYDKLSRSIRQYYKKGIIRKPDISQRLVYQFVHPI
How it was run: as §1

ETV7 = biological target: T10, ETV7 (Homo sapiens, UniProt Q9Y603 1-341); settings: protein: recombinant; tags: N-terminal GST; dsDNA, one strand shown
T10 sequence: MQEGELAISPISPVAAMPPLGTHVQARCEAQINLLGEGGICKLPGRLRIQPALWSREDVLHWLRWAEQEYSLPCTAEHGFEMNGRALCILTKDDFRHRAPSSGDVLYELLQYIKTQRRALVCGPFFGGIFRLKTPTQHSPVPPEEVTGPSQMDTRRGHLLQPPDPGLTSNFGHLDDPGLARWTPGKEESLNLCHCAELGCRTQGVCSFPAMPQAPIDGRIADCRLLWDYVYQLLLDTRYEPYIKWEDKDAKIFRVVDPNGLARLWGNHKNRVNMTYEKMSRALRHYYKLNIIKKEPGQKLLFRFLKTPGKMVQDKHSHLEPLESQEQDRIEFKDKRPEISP
How it was run: as §1

ELF5 = biological target: T11, ELF5 (Homo sapiens, UniProt Q9UKW6-2 1-255); settings: protein: recombinant; tags: N-terminal GST; dsDNA, one strand shown
T11 sequence: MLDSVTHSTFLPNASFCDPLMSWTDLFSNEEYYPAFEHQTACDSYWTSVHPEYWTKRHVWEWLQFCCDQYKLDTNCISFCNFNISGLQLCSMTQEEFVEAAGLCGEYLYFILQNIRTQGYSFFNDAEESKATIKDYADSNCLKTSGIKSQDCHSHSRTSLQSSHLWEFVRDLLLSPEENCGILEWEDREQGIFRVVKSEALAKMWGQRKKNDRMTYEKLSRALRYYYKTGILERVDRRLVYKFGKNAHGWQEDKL
How it was run: as §1

ETV6 = ETV6 (Homo sapiens, UniProt P41212 1-452); settings: protein: recombinant; tags: N-terminal GST; dsDNA, one strand shown
How it was run: as §1

Chain of ETV6 (P41212 whole entry): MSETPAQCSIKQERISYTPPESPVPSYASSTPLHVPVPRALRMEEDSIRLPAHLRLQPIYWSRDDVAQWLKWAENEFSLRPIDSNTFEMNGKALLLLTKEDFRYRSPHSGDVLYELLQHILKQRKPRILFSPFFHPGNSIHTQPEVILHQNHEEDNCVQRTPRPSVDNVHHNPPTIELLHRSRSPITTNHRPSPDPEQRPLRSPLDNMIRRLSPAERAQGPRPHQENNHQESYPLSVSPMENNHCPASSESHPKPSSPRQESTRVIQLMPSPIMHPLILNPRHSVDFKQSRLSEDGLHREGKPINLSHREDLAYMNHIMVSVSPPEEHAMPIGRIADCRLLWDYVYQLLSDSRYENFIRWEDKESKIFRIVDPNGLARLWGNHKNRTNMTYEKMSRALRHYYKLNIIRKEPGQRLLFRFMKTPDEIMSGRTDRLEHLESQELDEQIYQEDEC
Chain of ETV5 (P41161 whole entry): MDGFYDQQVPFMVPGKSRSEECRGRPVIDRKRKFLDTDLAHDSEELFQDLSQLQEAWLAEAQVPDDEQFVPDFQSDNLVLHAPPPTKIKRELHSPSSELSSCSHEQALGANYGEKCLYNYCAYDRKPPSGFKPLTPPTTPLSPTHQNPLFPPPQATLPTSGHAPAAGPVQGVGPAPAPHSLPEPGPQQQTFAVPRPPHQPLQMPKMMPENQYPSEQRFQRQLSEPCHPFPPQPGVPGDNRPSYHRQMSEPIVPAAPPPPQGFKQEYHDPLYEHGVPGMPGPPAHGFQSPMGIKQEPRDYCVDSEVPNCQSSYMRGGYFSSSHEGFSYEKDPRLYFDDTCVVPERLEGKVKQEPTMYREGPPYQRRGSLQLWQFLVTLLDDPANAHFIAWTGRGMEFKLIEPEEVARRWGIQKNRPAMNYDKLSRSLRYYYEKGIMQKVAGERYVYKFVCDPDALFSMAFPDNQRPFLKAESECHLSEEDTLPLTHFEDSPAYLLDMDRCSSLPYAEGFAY
Chain of ELF4 (Q99607 whole entry): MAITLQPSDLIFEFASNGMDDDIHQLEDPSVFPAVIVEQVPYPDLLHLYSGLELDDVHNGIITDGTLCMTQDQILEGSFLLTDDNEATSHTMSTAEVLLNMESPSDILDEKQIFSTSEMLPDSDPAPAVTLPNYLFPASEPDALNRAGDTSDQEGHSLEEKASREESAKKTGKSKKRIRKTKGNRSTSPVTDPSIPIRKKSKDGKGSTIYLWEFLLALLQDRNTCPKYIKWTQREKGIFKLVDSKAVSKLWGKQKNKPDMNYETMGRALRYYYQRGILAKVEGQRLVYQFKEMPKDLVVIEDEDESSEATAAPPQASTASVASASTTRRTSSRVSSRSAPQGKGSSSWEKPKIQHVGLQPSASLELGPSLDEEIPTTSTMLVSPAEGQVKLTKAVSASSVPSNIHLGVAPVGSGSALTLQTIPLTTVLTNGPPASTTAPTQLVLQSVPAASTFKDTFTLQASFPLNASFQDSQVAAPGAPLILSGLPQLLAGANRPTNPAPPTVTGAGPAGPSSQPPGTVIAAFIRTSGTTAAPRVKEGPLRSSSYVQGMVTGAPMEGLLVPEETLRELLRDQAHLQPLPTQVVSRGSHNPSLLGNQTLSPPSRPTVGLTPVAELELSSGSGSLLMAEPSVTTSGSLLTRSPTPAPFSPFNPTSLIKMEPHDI
Chain of CRX (O43186 whole entry): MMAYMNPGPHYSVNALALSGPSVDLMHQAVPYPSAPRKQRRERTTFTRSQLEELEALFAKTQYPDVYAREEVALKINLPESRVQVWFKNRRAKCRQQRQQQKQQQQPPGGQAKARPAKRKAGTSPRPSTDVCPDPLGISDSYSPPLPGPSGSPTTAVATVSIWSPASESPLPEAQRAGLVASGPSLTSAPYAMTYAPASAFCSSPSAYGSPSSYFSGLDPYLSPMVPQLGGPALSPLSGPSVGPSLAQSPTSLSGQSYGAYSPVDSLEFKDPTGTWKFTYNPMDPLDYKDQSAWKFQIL
Chain of ETV1 (P50549 whole entry): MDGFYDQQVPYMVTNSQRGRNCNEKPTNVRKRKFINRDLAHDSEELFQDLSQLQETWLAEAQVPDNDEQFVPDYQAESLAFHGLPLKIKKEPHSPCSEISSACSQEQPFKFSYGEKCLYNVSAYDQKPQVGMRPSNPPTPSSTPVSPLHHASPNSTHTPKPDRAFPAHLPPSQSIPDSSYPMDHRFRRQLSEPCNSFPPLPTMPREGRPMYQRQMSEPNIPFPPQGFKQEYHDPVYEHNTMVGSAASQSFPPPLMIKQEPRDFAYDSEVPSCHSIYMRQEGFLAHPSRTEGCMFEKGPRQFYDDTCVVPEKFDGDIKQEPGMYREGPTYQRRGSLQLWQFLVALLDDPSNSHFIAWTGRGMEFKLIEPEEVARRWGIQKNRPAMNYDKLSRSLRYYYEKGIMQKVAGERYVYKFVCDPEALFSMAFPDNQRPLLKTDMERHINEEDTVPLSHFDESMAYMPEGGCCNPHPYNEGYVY
Chain of HSF1 (Q00613 whole entry): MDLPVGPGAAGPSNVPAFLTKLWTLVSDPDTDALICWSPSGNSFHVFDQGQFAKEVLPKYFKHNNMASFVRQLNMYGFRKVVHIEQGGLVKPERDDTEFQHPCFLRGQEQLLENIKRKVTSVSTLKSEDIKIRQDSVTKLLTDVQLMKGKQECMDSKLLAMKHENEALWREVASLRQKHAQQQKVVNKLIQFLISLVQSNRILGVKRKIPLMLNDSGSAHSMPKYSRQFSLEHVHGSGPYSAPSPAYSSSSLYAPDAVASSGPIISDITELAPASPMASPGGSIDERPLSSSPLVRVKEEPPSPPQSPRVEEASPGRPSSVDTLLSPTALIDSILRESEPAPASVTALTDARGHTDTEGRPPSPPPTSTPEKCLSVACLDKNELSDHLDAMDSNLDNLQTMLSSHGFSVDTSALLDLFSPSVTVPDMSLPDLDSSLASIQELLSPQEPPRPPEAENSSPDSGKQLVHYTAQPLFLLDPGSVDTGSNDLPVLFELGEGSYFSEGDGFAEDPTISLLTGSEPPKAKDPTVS

TAGGGT
binding signal (FEV): 1.07 fold enrichment (6-mer frequency, TF over GST control)
binding signal (ETV5): 1.08 fold enrichment (6-mer frequency, TF over GST control)
binding signal (HSF1): 1.06 fold enrichment (6-mer frequency, TF over GST control)
binding signal (SPIC): 1.11 fold enrichment (6-mer frequency, TF over GST control)
binding signal (ELF4): 1.09 fold enrichment (6-mer frequency, TF over GST control)
binding signal (ELK4): 1.22 fold enrichment (6-mer frequency, TF over GST control)
binding signal (ETV2): 1.16 fold enrichment (6-mer frequency, TF over GST control)
binding signal (ELF3): 1.1 fold enrichment (6-mer frequency, TF over GST control)
binding signal (CRX): 1.2 fold enrichment (6-mer frequency, TF over GST control)
binding signal (ETV1): 1.01 fold enrichment (6-mer frequency, TF over GST control)
binding signal (ERF): 1.15 fold enrichment (6-mer frequency, TF over GST control)
binding signal (ETV3L): 1.03 fold enrichment (6-mer frequency, TF over GST control)
binding signal (ETS2): 1.02 fold enrichment (6-mer frequency, TF over GST control)
binding signal (SPDEF): 1.12 fold enrichment (6-mer frequency, TF over GST control)
binding signal (ETV7): 1.11 fold enrichment (6-mer frequency, TF over GST control)
binding signal (ELF5): 1.06 fold enrichment (6-mer frequency, TF over GST control)
binding signal (ETV6): 1.04 fold enrichment (6-mer frequency, TF over GST control)
